Rows were chosen to be rich in hits. Some 7.5% of all compounds tested hit in one or more screens of this group.
SMN2 splice up – enhancers of SMN2 splice variant expression; HEK293 SMN2-luciferase splicing reporter, luminescence, 30-36 h; Potency, µM (series often up to 46.1 µM), hits mostly activators; actives 2.8% (n = 210,000); AID 1458; note: nearly all actives have a fitted effect of over 55% in size
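HEK293 cells carry an SMN2 […]–luciferase reporter in which exon 7 inclusion puts luciferase in frame. Cells were plated 10-12 h before compound addition, then incubated 30-36 h at 37C. ONE-Glo luminescence was read; sodium butyrate at 4.5 mM final served as control.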
NPC1 prom act – activates the NPC1 promoter | actives 2.4% (n = 320,000) | Huh7 NPC1 promoter luciferase reporter, 24 h | Potency, µM (top dose mostly 9.22 µM), most hits filed as activators; note: nearly all actives have a fitted effect of over 60% in size
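Luminescence from an NPC1 promoter-driven luciferase reporter in stably transfected Huh7 cells was measured after 24 h compound treatment at 37 °C, followed by 10 min ambient incubation with luciferase detection reagent.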
FLuc modulator – counter-screen for miR-21 project: firefly luciferase inhibitors or activators | purified FLuc, Km substrates, luminescence inhibition | Potency, µM (doses to about 57.5 µM), actives largely listed as inhibitors | actives 6.9% (n = 360,000); note: nearly all actives have a fitted effect of over 55% in size
Target sequence (P08659 whole entry, looked up): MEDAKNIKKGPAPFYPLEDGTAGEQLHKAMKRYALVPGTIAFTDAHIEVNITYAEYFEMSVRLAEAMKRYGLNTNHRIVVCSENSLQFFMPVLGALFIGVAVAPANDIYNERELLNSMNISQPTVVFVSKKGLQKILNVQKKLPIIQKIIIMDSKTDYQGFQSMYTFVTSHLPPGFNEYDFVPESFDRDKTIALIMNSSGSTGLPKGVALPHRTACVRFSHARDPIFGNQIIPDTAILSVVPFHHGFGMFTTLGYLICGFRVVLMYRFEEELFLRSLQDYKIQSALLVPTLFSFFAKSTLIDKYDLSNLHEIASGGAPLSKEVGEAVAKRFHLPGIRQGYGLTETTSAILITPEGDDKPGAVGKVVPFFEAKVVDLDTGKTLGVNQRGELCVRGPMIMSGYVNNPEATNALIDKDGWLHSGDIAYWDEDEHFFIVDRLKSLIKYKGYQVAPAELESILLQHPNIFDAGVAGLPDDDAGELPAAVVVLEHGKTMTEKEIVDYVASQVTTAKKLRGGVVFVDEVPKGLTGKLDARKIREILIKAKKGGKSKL
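Biochemical qHTS of compounds, final roughly 60 µM downward over six points, against 10 nM purified firefly luciferase using Km concentrations of substrates (10 uM D-luciferin, 10 uM ATP) in Tris acetate pH 7.5 buffer; luminescence output.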
KinaseGlo FLuc – counter-screen: inhibitors of Kinase-Glo firefly luciferase. actives 0.28% (n = 200,000). Potency, µM (titrated, usually from 38.3 µM), hits mostly inhibitors. Q27757. Kinase-Glo luciferase, ATP luminescence, 8 min. AID 1379; note: nearly all actives have a fitted effect of over 60% in size
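Kinase-Glo luciferase light output from ATP and luciferin was measured with 10 uM ATP, within the enzyme's linear range. Buffer: 50 mM imidazole pH 7.2, 50 mM KCl, 7 mM MgCl2, 0.01% Tween 20, 0.05% BSA; luminescence read after 8 min at ambient temperature.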
ELG1 genotoxic – inducers of genotoxicity in HEK293T ELG1-luciferase cells; HEK293T ELG1-luciferase reporter, luminescence, 16 h; actives 1.3% (n = 330,000); Potency, µM (titrated, usually from 46 µM), usual class: activators; note: nearly all actives have a fitted effect of over 60% in size
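Cells (2,000/well) expressing the ELG1-luciferase fusion are dosed by pin tool and kept 16 hr at 37 °C, 5% CO2. Signal comes from ONE-Glo luciferase reagent after 30 min at room temperature.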
Rab9 promoter act – activates the Rab9 promoter; Huh7 Rab9 promoter-luciferase reporter, luminescence, 24 h; Potency, µM (series often up to 9.22 µM), most hits filed as activators; actives 2.8% (n = 320,000); note: nearly all actives have a fitted effect of over 60% in size
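Huh7 reporter line, Rab9 promoter upstream of luciferase. Compound exposure 24 h at 37 °C in reduced-serum medium with 10% FBS. Read-out: luminescence.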
Numbers stand for hits; - = inactive; ? = inconclusive; . = no result given; ! = a repeat was not active. Calls come from the whole dose curve; as a rule, active = well fitted curve in the direction sought with a large enough effect; inconclusive = small, poorly fitted or top-dose-only effect, or another doubt; inactive = no such curve, though single readings can be large; an effect the other way counts as inactive or inconclusive.

SMILES	SMN2 splice up	NPC1 prom act	FLuc modulator	KinaseGlo FLuc	ELG1 genotoxic	Rab9 promoter act
O=C(/C=C/c1ccccc1)Nc1ccc(Cl)cn1	13µM	?	2.7µM	-	?	?
Cc1ccc(C)c(Cn2c(=O)cc(C(F)(F)F)c3c(C)nn(C)c32)c1	.	.	-	.	.	.
COc1ccc(-c2nn(-c3ccccc3)cc2/C=C/C(=O)N2CCOCC2)cc1OC	-	-	24µM	-	-	-
Cc1cnc(NC(=O)CCCNC(=O)c2ccc(Cl)cc2)s1	.	-	8.5µM	.	?	?
O=C(c1ccc(-c2ccc([N+](=O)[O-])cc2)o1)N1CCCCCCC1	.	?	11µM	.	-	?
Cc1cccn2c3c(c(=O)nc12)C(c1ccc(F)cc1)CC(=O)N3 (stereo not drawn)	.	.	-	.	.	.
Cc1ccc(/C=C/C(=O)N2CCCN(C(=O)/C=C/c3ccc(C)cc3)CC2)cc1	?	-	11µM	-	-	-
O=C(/C=C\NCC(=O)c1ccccc1)c1ccc2ccccc2c1	.	-	27µM	.	-	-
COc1cccc(OC)c1C1=CC(=O)C[C@H](c2ccc3c(c2)OCO3)C1	.	-	-	.	-	-
COc1ccc(-c2nc(C)c(CCNC(=O)c3cccs3)s2)cc1OC	.	.	17µM	.	.	.
Cc1cc(C)nc(Nc2n[nH]c(-c3ccccc3C)n2)n1	11µM	2µM	9.5µM	-	21µM	1.8µM
NC(=O)NCCC1=CCCCC1	-	-	-	-	-	-
COc1cc(OC)cc(-c2nc3nc(C)c(CCC(=O)Nc4ccc(C)c(C)c4)c(C)n3n2)c1	-	.	-	.	.	.
COc1ccccc1C(=O)Nc1ccccc1N1CCN(S(C)(=O)=O)CC1	?	-	-	-	-	-
O=C1c2c(O)ccc(O)c2C(=O)c2c(NCCNCCO)ccc(NCCNCCO)c21	-	-	19µM	13µM!	-	-
Cc1ccc(CNC(=O)c2cnc(N(C)C)nc2)cc1	.	.	-	.	.	.
O=C(NCC(c1cccnc1)N1CCN(Cc2ccccc2)CC1)C(=O)Nc1cccc(Cl)c1 (stereo not drawn)	.	.	-	.	.	.
Cc1ccc(CNC(=O)C(=O)NCC(c2ccco2)S(=O)(=O)c2ccccc2)cc1 (stereo not drawn)	.	.	-	.	.	.
O=C(OCC(=O)c1ccc(Cl)s1)c1ccc(CO)cc1	.	-	21.3µM	.	-	-
CC(=O)N1CCC(N(Cc2ccc(C)o2)C(=O)Nc2ccc(C)cc2)CC1	.	.	-	.	.	.
CC(C)(C)OC(=O)N1CCC[C@H]1C(=O)N/N=C/c1cccc2nccnc12	.	-	16.9µM	.	-	-
COc1ccc2oc(C(=O)NCCC(C)C)c(C)c2c1	11µM	3.2µM	3.4µM	-	?	?
COc1cccc(N2CCN(CC(=O)Nc3ccccc3C(=O)NCCc3ccccc3)CC2)c1	.	3.2µM	.	.	-	3.5µM
CN1CCN(c2ccc(-c3cccc(NC(=O)COc4ccc(Cl)cc4Cl)c3)nn2)CC1	.	?	0.48µM	.	0.65µM	?
Cc1ccc(NC(=O)Nc2cnccn2)cc1	.	?	17µM	.	?	?
SMILES	SMN2 splice up	NPC1 prom act	FLuc modulator	KinaseGlo FLuc	ELG1 genotoxic	Rab9 promoter act
Cc1cc(C)nc(Nc2n[nH]c(-c3ccccc3Br)n2)n1	-	?	9.5µM	-	18µM	?
Cc1cccc(NC(=O)c2oc3ccc(S(=O)(=O)N4CCCCC4)cc3c2C)c1C	.	.	-	.	.	.
CCS(=O)(=O)c1cccc(C(=O)Nc2ccc(-c3nc4ccccc4s3)c(O)c2)c1	.	.	-	.	.	.
O=C(Nc1cccc(O)c1)c1cccc(NC(=O)c2cccs2)c1	.	-	13.5µM	.	-	-
CC(C)Oc1ccc(C(=O)NCC(c2ccc(N(C)C)cc2)N2CCCC2)cc1 (stereo not drawn)	.	.	-	.	.	.
O=C(COCC(=O)N/N=C/c1ccc(F)cc1)N/N=C/c1ccc(F)cc1	-	-	8.5µM	-	-	-
Cc1cc(-c2ccccc2)n2nc(-c3cccc(Br)c3)cc2n1	-	.	-	.	.	.
COC(=O)[C@H](COC(C)(C)C)NC(=O)O[C@@H]1C(=O)c2cc(Br)ccc2O[C@H]1c1ccc2c(c1)OCO2	-	.	.	-	.	.
COc1ccc(/C(N)=N/OC(=O)Cc2cccs2)cc1OC	-	-	24µM	-	-	-
CCc1ccc2oc(C(=O)Nc3ccccc3OC)cc(=O)c2c1	-	.	-	.	.	.
COc1ccc(-c2ccc(SCC(=O)NCc3ccco3)nn2)cc1OC	-	-	21.3µM	-	-	-
CC(=O)Nc1ccc(/C=C2\Sc3ccccc3C2=O)cc1	.	-	0.379µM	.	?	-
Cc1ccc(Cn2c(C(=O)O)c(CNCc3cccs3)c3ccc(C)cc32)cc1	.	.	-	.	.	.
Cc1ccc(C)n1-c1cccc(C(=O)O)c1	-	-	-	-	-	-
Cn1nc(-c2ccc(OCC(=O)Nc3cccc(C(F)(F)F)c3)cc2)c2ccccc2c1=O	-	.	-	.	.	.
Cc1ccccc1NC(=O)CN(C)S(=O)(=O)c1cccc2nsnc12	.	.	-	.	.	.
COc1cccc(/C=N\NC(=O)Cn2nnc3ccccc32)c1O	.	-	17µM	-	?	-
O=C(/C(=N\Nc1ccc(Br)cc1)Sc1nnnn1-c1ccccc1)c1ccccc1	-	-	-	-	-	-
CCOC(=O)CSc1nc2cc3c(cc2cc1C#N)OCO3	12.6µM	?	-	-	23.1µM	-
Cc1ccccc1C(=O)NCC(=O)OCCOc1ccc(C(C)C)c(C)c1	.	-	-	.	-	-
Cc1cccc(C)c1NC(=O)c1csc2c1CCCC2	-	.	-	.	.	.
CCOc1ccc(C(=O)Cn2c(=O)n3nc(CCn4nc(C)cc4C)nc3c3cc(OC)c(OC)cc32)cc1	.	.	-	.	.	.
